This passage reports Potency and activation results from PubChem BioAssay (Tox21).

Records with an inconclusive call do not appear. A call without a number means that no potency is given here. Values without a mark were called inactive. Active and inactive are the calls of the source. The call rests on the fitted dose curve; in most records, active means well fitted activation curve with a large enough effect in the signal ratio in the repeat runs (not every such curve was filed as active); inconclusive means weak or mixed curves; inactive means flat fitted curve, though single readings scatter; the % refers to the signal ratio.

The assay in a line: p53 small molecule agonists, cell-based qHTS assay (AID 1963582). To be noted: HCT-116 p53RE-bla reporter, beta-lactamase FRET ratio, 16 h; series mostly up to 66 µM. The source says: National Center for Advancing Translational Sciences [NCATS]
Division of Preclinical Innovation [DPI]
U.S. Environmental Protection Agency [EPA]
National Institutes of Environmental Health Sciences [NIEHS]
National Toxicology Program [NTP]
U.S. Food and Drug Administration [FDA]
p53, a tumor suppressor protein, is activated following cellular insult, including DNA damage and other cellular stresses. The activation of p53 regulates cell fate by inducing DNA repair, cell cycle arrest, apoptosis, or cellular senescence. The activation of p53, therefore, is a good indicator of DNA damage and other cellular stresses. […] The activation of the reporter gene under culture conditions can be detected by fluorescence intensity. This cell line was used to screen the Tox21 10K compound library in a 1536-well plate format and to identify agonists that activate the p53 signaling pathway.
Tox21 Assay Protocol Summary:
The p53RE-bla cells were dispensed at 4,000 cells/5 ul/well in 1536-well black wall/clear bottom plates using a Multidrop dispenser. After the assay plates were incubated at a 37 C/5% CO2 incubator for 5 hours, 23 nL of compounds dissolved in DMSO, positive controls or DMSO only was transferred to the assay plate by a pin tool. The plates were incubated at 37 C for 16 hours. After 1 uL of LiveBLAzerTM B/G FRET substrate was added using a Flying Reagent Dispenser, the plates were incubated at room temperature for 2 hours, and fluorescence intensity was measured by an Envision plate reader.
(In general: qHTS replaces the single test concentration by a dilution series.)
With `CC(C)C(=O)Nc1cccc(C(F)(F)F)c1`, the Potency result is “inactive”.

With `CCCCCCCC[Si](OCC)(OCC)OCC`, the Potency entry is “inactive”. The same measure, in the same setting: for `Cc1c(N)cccc1[N+](=O)[O-]` the value was “inactive”.

Take `C=C[Si](C)(C)O[Si](C)(C)C=C`: the Potency entry was “inactive”. As to `CCCCCCCCCCCC`, the Potency result was “inactive”. Same read-out and setting: for `COc1ccc(C2C(=O)c3ccccc3C2=O)cc1` the value was “inactive”; for `CC(=O)Nc1cccc(C)c1`, “inactive”; for `C1COC(NC(C2CC2)C2CC2)=N1`, “inactive”. On the same count and under the same terms, for `C=C(C)C1CC=C(C)C(O)C1` (stereo not given) the value was “inactive”.

For `CC(=O)CC(=O)Nc1ccc(C)cc1C`, the Potency entry was “inactive”. The same measure, in the same setting: for `CCOC(=O)c1cccnc1` the value was “inactive”; for `O=C1c2ccccc2C(=O)C1c1ccc2ccccc2n1`, “inactive”; for `O=C1c2ccccc2C(=O)C1c1ccccc1`, “inactive”.

`O=c1[nH]c(=O)n([C@H]2O[C@H](CO)[C@@H](O)[C@@H]2O)cc1/C=C\Br`: the Potency result is “inactive”. The same measure, in the same setting: for `O=C(CO)[C@@H](O)[C@H](O)[C@@H](O)CO` the value was “inactive”; for `CCN1CCCC1CNC(=O)c1cc(S(=O)(=O)CC)c(N)cc1OC` (stereo not given), “inactive”. Same read-out and setting: for `CCCCCCCC(=O)Oc1c(Br)cc(C#N)cc1Br` the value was “inactive”. For the molecule `C=CC(=C)CC/C=C(\C)CCC=C(C)C`, the activation is -2.41% [at 13.5 µM]. Turning to `NCCS`, the Potency result was “inactive”. Still for that read-out and setting: for `CC(C)(C)c1nnc(NS(=O)(=O)c2ccccc2)s1` the value was “inactive”. Same read-out and setting: for `O=C(CCBr)N1CCN(C(=O)CCBr)CC1` the value was “inactive”; for `OCC(F)(F)F`, “inactive”.

In the case of `CC(C)(C)N(CCO)CCO`, the Potency result was “inactive”. The same measure, in the same setting: for `O=C(NC(Cc1cc(=O)[nH]c2ccccc12)C(=O)O)c1ccc(Cl)cc1` (stereo not given) the value was “inactive”. On the same count and under the same terms, for `O=C(O)c1ccc[n+]([O-])c1` the value was “inactive”; for `CC(c1cc(C(C)(C)C)cc(C(C)(C)C)c1O)c1cc(C(C)(C)C)cc(C(C)(C)C)c1O`, “inactive”. Same read-out and setting: for `OC1(c2ccccc2)CCNCC1` the value was “inactive”; for `CCCCCCCCOS(=O)(=O)O`, “inactive”. For `C=C(C)CCCC`, the Potency result was “inactive”. Same read-out and setting: for `COc1cc(OC)cc(OC)c1` the value was “inactive”; for `O=C(O)c1cccc(-c2noc(-c3ccccc3F)n2)c1`, “inactive”; for `CCCCCCCCCCOCC(O)CN` (stereo not given), “inactive”.

On to `CC(C)CCCC(C)NCCC(C)C` (stereo not given), for which the Potency result was “inactive”. Still for that read-out and setting: for `CC/C=C\CCOC(=O)c1ccccc1` the value was “inactive”; for `CC(C)(C)C(=O)OCOC(=O)[C@@H]1N2C(=O)[C@@H](NC(=O)[C@H](N)c3ccccc3)[C@H]2SC1(C)C`, “inactive”; for `Nc1ccc(S(=O)(=O)Nc2ccccn2)cc1`, “inactive”. Same read-out and setting: for `CCCCCCn1c(=O)c2c(ncn2C)n(C)c1=O` the value was “inactive”; for `CCN(CC)C(=O)N1CCN(C)CC1`, “inactive”.

Turning to `CCOC(=O)c1cnc2c(cnn2CC)c1NN=C(C)C`, the Potency entry was “inactive”. The same measure, in the same setting: for `Cn1c(=O)[nH]c2ncn(C)c2c1=O` the value was “inactive”.
